From PubChem BioAssay (Tox21)
Results filed as inconclusive are left out. A call without a number means that no potency is given here. Activity calls are given as the source filed them. Calls come from the whole dose curve; as a rule, active = well fitted cell-killing curve with a large enough effect in the repeat runs; inconclusive = weak or mixed curves, or effect the other way; inactive = flat fitted curve, though single readings scatter.

Columns and labels:
[1] = cAMP Responsive Elements (CRE) small molecule antagonists, cell-based qHTS assay: qHTS cell viability counter screen (AID 2060913); conditions: CRE-bla HEK293T viability, CellTiter-Glo luminescence, 5 h; series mostly up to 92.4 µM; note: nearly all actives have a fitted effect of over 40% in size
Summary of the method: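 Viability of NKH477-stimulated (0.25 uM final) CRE-bla HEK293T cells is measured by CellTiter-Glo luminescence following 3 hrs compound exposure at 37 C.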

[2] = cAMP Responsive Elements (CRE) small molecule agonists, cell-based qHTS assay: qHTS cell viability counter screen (AID 2060914); conditions: CRE-bla HEK293T viability, CellTiter-Glo luminescence, 5 h; series mostly up to 92.4 µM;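 note: viability read after 3 h of compound exposure; nearly all actives have a fitted effect of over 50% in size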
Summary of the method: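 Cells are seeded and incubated 18 h, treated with compounds in DMSO for 3 h, read for the bla reporter, then given CellTiter-Glo; luminescence is measured after 30 min at room temperature.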
Potency is the fitted concentration of half-maximal effect.

Row | Structure (SMILES) | Potency [1] | Potency [2]
1 | Cc1cc(Cl)ccc1N=CN(C)C | inactive | inactive
2 | C=C(Cl)CCl | inactive | inactive
3 | CCN(CCO)CCO | inactive | inactive
4 | Cc1ccc([N+](=O)[O-])cc1 | inactive | inactive
5 | COC(=O)COc1ccc(Cl)cc1Cl | inactive | inactive
6 | CCCN(CCC)C(=O)Cc1c(-c2ccc(Cl)cc2)nc2ccc(Cl)cn12 | inactive | inactive
7 | O=C(NC(=O)c1c(F)cccc1F)Nc1cc(Cl)c(Oc2ncc(C(F)(F)F)cc2Cl)c(Cl)c1 | inactive | inactive
8 | CC(Cl)(Cl)Cl | inactive | inactive
9 | Clc1nc(Cl)nc(Cl)n1 | inactive | inactive
10 | CCCCCCCCCCCCBr | inactive | inactive
11 | Cc1cnc2c(C(=O)O)c(Cl)ccc2c1 | inactive | inactive
12 | O=[N+]([O-])/N=C1\NCCN1Cc1ccc(Cl)nc1 | inactive | inactive
13 | CCOP(=S)(OCC)Oc1ccc2c(C)c(Cl)c(=O)oc2c1 | inactive | inactive
14 | [Cl][Hg][c]1ccccc1 | 19.3 µM (active) | 30.6 µM (active)
15 | O=c1n(Cl)c(=O)n(Cl)c(=O)n1Cl | inactive | inactive
16 | CC(C)CC#N | inactive | inactive
17 | O=C(O)CC[N+](=O)[O-] | inactive | inactive
18 | CCCCCCCCC(=O)NCc1ccc(O)c(OC)c1 | inactive | inactive
19 | O=P(OCCCl)(OCCCl)OCCCl | inactive | inactive
20 | O=[N+]([O-])c1ccc(Cl)c(Cl)c1Cl | inactive | inactive
21 | ClC(Cl)=C(Cl)C(Cl)=C(Cl)Cl | inactive | inactive
22 | C[C@]12CC[C@H](O)CC1=CC[C@@H]1[C@@H]2CC[C@]2(C)C(=O)CC[C@@H]12 | inactive | inactive
23 | Oc1ccc(C2(c3ccc(O)cc3)CCCCC2)cc1 | inactive | inactive
24 | CCCN(CC)CC1COC2(CCC(C(C)(C)C)CC2)O1 (stereo not given) | inactive | inactive
25 | [CH3][Hg][Cl] | inactive | inactive
26 | CCCCc1c(C)nc(NCC)nc1OS(=O)(=O)N(C)C | inactive | inactive
27 | ClCc1cccc(Cl)c1 | inactive | inactive
28 | CNC(=O)CSP(=O)(OC)OC | inactive | inactive

Row | Structure (SMILES) | Potency [1] | Potency [2]
29 | CNC(=O)NC(O)C(Cl)(Cl)Cl (stereo not given) | inactive | inactive
30 | CC(=O)[O][Pb]([c]1ccccc1)([c]1ccccc1)[c]1ccccc1 | 18 µM (active) | 24.3 µM (active)
31 | ClC1=C(Cl)[C@]2(Cl)[C@@H]3[C@@H](Cl)[C@@H](Cl)C[C@@H]3[C@@]1(Cl)C2(Cl)Cl | inactive | inactive
32 | N#CN=C(N)N | inactive | inactive
33 | Cc1ccc(O)c(C)c1 | inactive | inactive
34 | CCOC(=O)CCN(SN(C)C(=O)Oc1cccc2c1OC(C)(C)C2)C(C)C | inactive | inactive
35 | O=C(Cc1ccccc1)OCCc1ccccc1 | inactive | inactive
36 | CC(C)(C)c1ccc(CSc2cnn(C(C)(C)C)c(=O)c2Cl)cc1 | inactive | inactive
37 | C[C@H]1O[C@H](OC2[C@@H](O)[C@@H](O)C(O)[C@H](O)[C@H]2O)[C@@H](N)C[C@@H]1N=C(N)C(=O)O (stereo not given in full) | inactive | inactive
38 | O=C1C(Cl)=C(Cl)C(=O)C(Cl)=C1Cl | inactive | inactive
39 | CC1(C)C(C=C(Cl)Cl)C1C(=O)OC(C#N)c1ccc(F)c(Oc2ccccc2)c1 (stereo not given) | inactive | inactive
40 | Nc1ccc(Cl)cc1N | inactive | inactive
41 | N#Cc1ccccc1N | inactive | inactive
42 | NC(=O)CS(=O)C(c1ccccc1)c1ccccc1 (stereo not given) | inactive | inactive
43 | CCCCOP(=O)(O)OCCCC | inactive | inactive
44 | O=S1(=O)OC(c2cc(Br)c(O)c(Br)c2)(c2cc(Br)c(O)c(Br)c2)c2ccccc21 | inactive | inactive
45 | COC(=O)c1cc(Oc2ccc(Cl)cc2Cl)ccc1[N+](=O)[O-] | inactive | inactive
46 | CC(C)(c1ccccc1)c1cc(-n2nc3ccccc3n2)c(O)c(C(C)(C)c2ccccc2)c1 | inactive | inactive
47 | BrCC1CO1 (stereo not given) | inactive | inactive
48 | Oc1cccc2cccnc12 | inactive | inactive
49 | CCOC(=O)CC(SP(=O)(OC)OC)C(=O)OCC (stereo not given) | inactive | inactive
50 | CCN(CC)C(=S)S | inactive | inactive
51 | CCCCN=C=O | inactive | inactive
52 | ClCc1ccccn1 | inactive | inactive
53 | CN(C)P(=O)(N(C)C)N(C)C | inactive | inactive
54 | CC(O)CCl (stereo not given) | inactive | inactive
55 | CC(C)(C)c1ccc(OP(=O)(Oc2ccccc2)Oc2ccccc2)cc1 | inactive | inactive
